Compounds with a hit are over-represented: about 3.1% of the library has one in this group of screens.
TDP1 inh = inhibitors of human tyrosyl-DNA phosphodiesterase TDP1 | Q9NUW8 | recombinant TDP1, AlphaScreen DNA substrate cleavage | Potency, µM (doses to about 130 µM), without a hit: at the highest dose activity change, negative = inhibition, most hits filed as inhibitors | 350,000 compounds, 0.28% hits | AID 485290; further: on the % scale 0 is the no-effect control and ±100 the full control effect; nearly all actives have a fitted effect of over 40% in size
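Recombinant human Tdp1 (E. coli-expressed, 1 nM final) preincubated with compounds 15 min at room temperature, then 5'-biotin/3'-phosphotyrosine-FITC DNA substrate (15 nM final) added for 5 min. AlphaScreen beads (10 ug/ml final) added 10 min; cleavage lowers signal.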
Tb PFK inh = blocks T. brucei phosphofructokinase; O15648; T. brucei PFK, ADP-Glo luminescence; Potency, µM (highest dose often 57.5 µM), for the others: top-dose activity, negative = inhibition, hits mostly inhibitors; 330,000 compounds, 0.17% hits; AID 485367;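 further: 0% = uninhibited 1x PFK enzyme wells and -100% = no-enzyme wells; nearly all actives have a fitted effect of over 60% in size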
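1.25 nM PFK with 0.5 mM F6P and 0.1 mM ATP in 0.1 M TEA pH 8.0, 5 mM MgCl2, incubated 45 min at room temperature; ADP measured by ADP-Glo luminescence; compounds titrated up to 57 uM.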
VDR inhibitor = vitamin D3 receptor (human) inhibition. AID 504847. Potency, µM, inactives show max response, negative = inhibition, hits mostly inhibitors. 400,000 compounds, 0.93% hits. VDR-SRC2-3 peptide fluorescence polarization, 2 h; further: on the % scale 0 is the no-effect control and ±100 the full control effect
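FP read-out; VDR + SRC2-3 coactivator peptide; 23 nl compound by pintool; 2 h RT incubation; reagents held at 4 deg C, protected from light.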
PLK1 PBD block = inhibitors of human PLK1 polo-box domain binding; P53350; Plk1 PBD binding of FITC phosphopeptide, fluorescence polarization; Potency, µM, without a hit: max response, negative = inhibition, most hits filed as inhibitors; 360,000 compounds, 2.8% hits; further: series mostly up to about 57 µM; on the % scale 0 is the no-effect control and ±100 the full control effect; nearly all actives have a fitted effect of over 65% in size
Pin1 inh = inhibitors of human Pin1; Q13526; AID 504891; Potency, µM (highest dose often 115 µM), for inactives: at the top dose activity, negative = inhibition, usual class: inhibitors; 390,000 compounds, 0.009% hits; Pin1 FP peptide displacement, HiFluor488, 10 min; active means well fitted inhibition curve with a large enough effect in the polarisation, with a control signal flat, not every such curve was filed as active; inconclusive means small, poorly fitted or top-dose-only effect, or effect the other way, or a change in a side signal; inactive means no such curve, though single readings can be large or run the other way; the % refers to the polarisation; further: on the % scale 0 is the no-effect control and ±100 the full control effect
ASM inhibitor = blocks human secretory acid sphingomyelinase; Potency, µM (top dose mostly 57.5 µM), for inactives: at the top dose activity change, negative = inhibition, usual class: inhibitors; P17405; placental ASM, HMU-PC fluorogenic substrate, 60 min; 340,000 compounds, 0.006% hits
Target sequence (P17405 47-631 limits assumed): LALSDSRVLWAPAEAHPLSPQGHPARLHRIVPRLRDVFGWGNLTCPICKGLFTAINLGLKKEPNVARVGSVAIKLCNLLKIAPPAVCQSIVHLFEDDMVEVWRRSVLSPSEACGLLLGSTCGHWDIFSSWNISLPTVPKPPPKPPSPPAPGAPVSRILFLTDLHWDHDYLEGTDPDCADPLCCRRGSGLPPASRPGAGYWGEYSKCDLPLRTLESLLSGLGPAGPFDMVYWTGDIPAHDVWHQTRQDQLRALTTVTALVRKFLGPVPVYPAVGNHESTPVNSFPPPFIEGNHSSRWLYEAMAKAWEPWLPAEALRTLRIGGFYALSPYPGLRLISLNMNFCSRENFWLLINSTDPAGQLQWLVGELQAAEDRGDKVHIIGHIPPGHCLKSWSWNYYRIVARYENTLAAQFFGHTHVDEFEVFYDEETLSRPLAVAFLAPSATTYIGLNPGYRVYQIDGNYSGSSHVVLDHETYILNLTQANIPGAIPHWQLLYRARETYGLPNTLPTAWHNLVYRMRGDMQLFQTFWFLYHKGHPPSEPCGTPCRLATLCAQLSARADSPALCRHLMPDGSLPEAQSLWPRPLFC
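HMU-PC0 cleavage (9 uM final) by human placental ASM, 60 min at 37 °C following 10 min compound exposure at RT; stopped at pH 10, fluorescence Ex 386/Em 447 nm.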
Numbers without * were called inactive; u = inconclusive; x = no result given; [ ] = dose if it differs, or a comment. Unless noted, the call rests on the fitted dose curve; in most records, active means well fitted curve in the direction sought with a large enough effect; inconclusive means small, poorly fitted or top-dose-only effect, or another doubt; inactive means no such curve, though single readings can be large; an effect the other way counts as inactive or inconclusive. Potency means the concentration at half of the fitted maximal effect.

SMILES	TDP1 inh	Tb PFK inh	VDR inhibitor	PLK1 PBD block	Pin1 inh	ASM inhibitor
N#CN=C1SCCS1	-2%	1%	-30%	3.4µM*	2%	-1%
COc1ccc(OC)c(NC(=O)CCNS(=O)(=O)c2ccc3c(c2)CC(C)N3C(C)=O)c1 (stereo not drawn)	x	x	x	3%	x	x
CN(C)C(=O)c1ccc(NC(=O)Cn2nc(-c3ccccc3)c3ccccc3c2=O)cc1	x	x	10%	x	11%	x
O=C(CCn1c2c(c3ccccc31)CCCC2)NNC(=O)c1ccc(Cl)c([N+](=O)[O-])c1	3%	0%	u	30µM*	-12%	-9%
COc1ccc2c(c1)CC(C(=O)Nc1c(C)cc(C)cc1C)CO2 (stereo not drawn)	4%	x	-5%	x	-3%	x
S=C(SSC(=S)N1CCOCC1)N1CCOCC1	x	x	x	1.5µM*	x	x
O=C(O)c1ccc(NC(=O)c2ccccc2NC(=O)c2cccc(Br)c2)cc1	x	1%	u	21µM*	-6%	-2%
CC1=CC(C)(C)N2C(=O)C(=O)c3cc(OC(=O)c4ccco4)cc1c32	-3%	-2%	u	27µM*	6%	-3%
COc1ccc2c(c1)CCC1C2=NN(/C(C)=C\C(C)=O)C1c1ccc(F)cc1 (stereo not drawn)	-5%	2%	u	12µM*	65%	5%
Cc1cc(C)cc(NS(=O)(=O)c2ccc3[nH]cc(C(=O)NC4CCCCC4)c(=O)c3c2)c1	5%	x	2%	x	21%	x
CC1=NN(c2ccccc2)C(=O)/C1=C/c1c(O)n(-c2ccc(F)c(Cl)c2)[nH]c1=O	9%	-1%	-19%	27µM*	-16%	-17%
Cc1nc(N=Nc2ccc(S(=O)(=O)O)cc2S(=O)(=O)O)c(COP(=O)(O)O)c(C=O)c1O	20µM*	x	u	x	x	x
COc1ccc(OC2=NS(=O)(=O)c3ccccc32)cc1	3%	x	x	x	u	x
O=C(NCc1ccccn1)c1nc(-c2cccs2)no1	-3%	0%	-9%	27µM*	-3%	0%
Cc1cc(C)c2nc(N3C(=O)C(O)=C(C(=O)c4ccco4)C3c3ccc(O)cc3)sc2c1 (stereo not drawn)	5%	-2%	79µM*	19µM*	u	6%
Cc1cc2ccccc2nc1SCC(=O)NC1CCCC1	-2%	-4%	u	24µM*	1%	-3%
CC(=O)C1=C(O)C(=O)N(Cc2cccnc2)C1c1ccccc1 (stereo not drawn)	-1%	5%	2%	1%	0%	6%
CC(=O)Oc1ccccc1C(=O)C=Cc1cccc([N+](=O)[O-])c1	x	x	22µM*	u	0%	-3%
O=c1c2ccccc2nc2sc(NCc3ccc(Oc4ccccc4)cc3)nn12	x	x	x	x	6%	x
CC(=O)Nc1ccc(C)cc1	0%	0%	-19%	-8%	-1%	0%
CCOc1ccccc1NC(=O)C(=O)/C=C(\O)c1cc(OC)ccc1OC	5%	-25%	u	21µM*	u	-3%
CS(=O)c1ccccc1O (stereo not drawn)	3%	3%	15%	-5%	-1%	1%
COc1ccc2[nH]c(=O)c(CN(Cc3nnnn3Cc3ccco3)C3CCCCC3)cc2c1	x	-8%	79µM*	u	-3%	10%
CCOC(=O)c1c[nH]c2c(Cl)c(Cl)ccc2c1=O	-2%	-4%	-13%	27µM*	4%	-2%
C[N+]1(CCC(=O)c2ccccc2)CCCCC1	0%	2%	-19%	12µM*	2%	4%
COc1cc(C(C[N+](=O)[O-])c2c(N)n(C)c(=O)n(C)c2=O)ccc1O (stereo not drawn)	3%	29%	u	-5%	0%	6%
COc1cccc(CCNc2ncnc3c2nnn3C)c1	5%	x	8%	x	0%	x
